Hit rate of the full screen: of about 57,000 sequences, about 3,500 (6.1%) were called active. No stated cut-off is given here; in the data, active = GI50 up to about 1.1 µM and inactive = higher. The entries come from a sample that favours actives as a whole. Results with a measured potency or affinity are listed apart.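 Exposure lasted 48 hours, with cells grown in 96-well plates and compounds tested at five concentrations. GI50: concentration for 50% inhibition of growth.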
Tested on: 786-0
Assay: NCI tumour cell line growth inhibition, 48 h

Row | Substance | GI50
1 | [Bis(aminomethyl)tetramethylenesilane]dichloropaltinum(II), CHEMBL2146205 | 5780 nM
2 | [Bis(aminomethyl)diethylsilane]tetrachloroplatinum(IV), CHEMBL2146203 | 2180 nM
3 | [Bis(aminomethyl)tetramethylenesilane]tetrachloropaltinum(IV), CHEMBL2146189 | 3100 nM
4 | CISPLATIN, CHEMBL11359 | 1100 nM
5 | [Bis(aminomethyl)ethylmethylsilane]tetrachloroplatinum(IV), CHEMBL2146192 | 1340 nM
6 | [Bis(aminomethyl)dimethylsilane]dichloroplatinum (II), CHEMBL2146201 | 6140 nM
7 | [Bis(aminomethyl)pentamethylenesilane]tetrachloropaltinum(IV), CHEMBL2146204 | 1220 nM
8 | [Bis(aminomethyl)pentamethylenesilane]dichloropaltinum(II), CHEMBL2146202 | 916 nM
9 | [Bis(aminomethyl)dimethylsilane]tetrachloroplatinum(IV), CHEMBL2146190 | 2120 nM
10 | mu-(1,7-nanodiamine-N,N')bis-(cis-aminedichloroplatimum (II)), CHEMBL2146215 | 8730 nM
11 | cis-Bis[[(trimethylsilyl)methyl]amino]tetrachloroplatinum(IV), CHEMBL2146191 | 5710 nM

From ChEMBL document CHEMBL1201862, “PubChem BioAssay data set” (2004)
